Where “and” joins values, the source holds several entries; their conditions need not be identical. Equal values may be shown once. About 2,000 (36%) of roughly 5,500 compounds were called active. Roughly 18% stayed inconclusive and do not appear here. Cut-off read from the data, not from the text of the source: active = normalized growth mostly below about 0.91 (no sharp cut-off); inconclusive = no clear call, values can overlap the other calls; inactive = mostly above about 0.92. The list shows a part of the results.
Assay: chemical genetic growth profiling, strain panel (AID 1159580);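 note: tested at 20 µM; growth read once vehicle control cultures reached saturation at 30 °C; 1 = growth at the plate median or of vehicle wells; lower values mean less growth of the strain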
Conditions: S. cerevisiae deletion strains, growth OD

Measured: normalized growth

O=C(O)CCCCC1SCC2NC(=O)NC21 (stereo not drawn)
inactive: locus YAL013W, strain DEP1, hits give low values 1.02 | locus YAL021C, strain ccr4, hits give low values 0.999 | locus YAL026C, strain drs2, hits give low values 0.994 | locus YAL030W, strain snc1, hits give low values 0.995 | locus YBL061C, strain skt5, hits give low values 0.989 | locus YBR009C, strain hhf1, hits give low values 0.997 | locus YBR021W, strain FUR4, hits give low values 0.977 | locus YBR023C, strain chs3, hits give low values 0.979 | locus YBR171W, strain sec66, hits give low values 0.996 | locus YBR229C, strain ROT2, hits give low values 1 | locus YBR231C, strain swc5, hits give low values 0.998 | locus YBR279W, strain paf1, hits give low values 0.997 | locus YCL011C, strain gbp2, hits give low values 0.995 | locus YCL016C, strain dcc1, hits give low values 0.995 | locus YCL029C, strain bik1, hits give low values 0.998 | locus YCL061C, strain MRC1, hits give low values 1 | locus YCL069W, strain vba3, hits give low values 0.97 | locus YCR088W, strain abp1, hits give low values 0.981 | locus YDL005C, strain med2, hits give low values 0.98 | locus YDL035C, strain GPR1, hits give low values 0.996 | locus YDL040C, strain nat1, hits give low values 1 | locus YDL074C, strain BRE1, hits give low values 1.01 | locus YDL101C, strain DUN1, hits give low values 0.989 | locus YDL134C, strain PPH21, hits give low values 1 | locus YDL185W, strain tfp1, hits give low values 0.997 | locus YDL192W, strain arf1, hits give low values 1.01 | locus YDR001C, strain nth1, hits give low values 0.985 | locus YDR069C, strain doa4, hits give low values 0.973 | locus YDR101C, strain arx1, hits give low values 0.98 | locus YDR137W, strain rgp1, hits give low values 0.983 | locus YDR150W, strain NUM1, hits give low values 1.02 | locus YDR159W, strain sac3, hits give low values 1.02 | locus YDR162C, strain NBP2, hits give low values 1.01 | locus YDR195W, strain ref2 1.01 | locus YDR297W, strain sur2, hits give low values 0.996 | locus YDR318W, strain mcm21, hits give low values 1 | locus YDR334W, strain swr1, hits give low values 0.984 | locus YDR335W, strain msn5, hits give low values 0.986 | locus YDR388W, hits give low values 1 | locus YDR392W, strain spt3, hits give low values 0.996 | locus YDR502C, strain sam2, hits give low values 0.994 | locus YEL003W, strain gim4, hits give low values 0.984 | locus YEL037C, strain rad23, hits give low values 0.992 | locus YEL061C, strain CIN8 (second series), hits give low values 1 | locus YEL061C, strain CIN8, hits give low values 1.02 | locus YER015W, strain faa2, hits give low values 0.979 | locus YER016W, strain bim1, hits give low values 0.988 | locus YER110C, hits give low values 1 | locus YER111C, strain swi4, hits give low values 1 | locus YER155C, strain BEM2 (second series), hits give low values 0.985 | locus YER155C, strain BEM2, hits give low values 0.999 | locus YER167W, strain BCK2, hits give low values 1 | locus YFR010W, strain ubp6, hits give low values 0.995 | locus YGL078C, strain dbp3, hits give low values 0.99 | locus YGL086W, strain mad1, hits give low values 0.993 | locus YGL167C, strain pmr1, hits give low values 0.99 | locus YGL173C, strain kem1, hits give low values 0.985 | locus YGL227W, strain vid30, hits give low values 1 | locus YGL240W, strain doc1, hits give low values 0.985 | locus YGL248W, strain PDE1, hits give low values 1 | locus YGL253W, strain hxk2, hits give low values 0.985 | locus YGR078C, strain PAC10, hits give low values 1.05 | locus YGR135W, strain pre9, hits give low values 0.999 | locus YGR252W, strain gcn5, hits give low values 0.944 | locus YHR013C, strain ard1, hits give low values 0.988 | locus YHR027C, strain rpn1, hits give low values 0.989 | locus YHR030C, strain SLT2, hits give low values 1.02 and 1.01 | locus YHR079C, strain IRE1 (second series), hits give low values 1.02 | locus YHR079C, strain IRE1, hits give low values 1.01 | locus YHR094C, strain hxt1, hits give low values 1 | locus YHR129C, strain ARP1, hits give low values 1.01 | locus YHR142W, strain chs7, hits give low values 0.982 | locus YHR200W, strain rpn10, hits give low values 0.996 | locus YIL066C, strain RNR3, hits give low values 1.01 | locus YIL073C, strain SPO22, hits give low values 1.02 | locus YIL125W, strain kgd1, hits give low values 0.987 | locus YIR030C, strain dcg1, hits give low values 1.01 | locus YJL092W, strain hpr5, hits give low values 0.986 | locus YJL095W, strain BCK1 (second series), hits give low values 0.998 | locus YJL095W, strain BCK1, hits give low values 1.02 and 1 | locus YJL115W, strain asf1, hits give low values 0.996 | locus YJL129C, strain trk1, hits give low values 0.954 | locus YJL134W, strain LCB3, hits give low values 1.01 | locus YJL154C, strain vps35, hits give low values 0.994 | locus YJL164C, strain tpk1, hits give low values 1 | locus YJL166W, strain qcr8, hits give low values 0.965 | locus YJL168C, strain set2, hits give low values 0.993 | locus YJL187C, strain SWE1 (second series), hits give low values 1
